Most compounds without a hit are left out; they make up all but 12% or so of the library.
Ins promoter up: insulin promoter activators in MIN6 cells, imaging, high-content screening, mouse beta cells; MIN6 insulin promoter-GFP reporter; active compounds read high; z-score at 5 µM; 190,000 compounds, 0.3% hits; AID 1625, 2009;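 active means z-score above 3 at 5 µM with at least 500 cells counted in the well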
KCC2 mod: KCC2 cotransporter modulators, thallium flux, primary screen, cell-based, HEK293 KCC2, FluoZin-2 fluorescence, MLSMR; Solute carrier family 12 member 5 (Homo sapiens), Q9H2X9; KCC2 cells, thallium flux FluoZin-2 fluorescence; B-score of Tl+ flux slope (higher = more flux/activation; lower = inhibition) at 10 µM; 190,000 compounds, 2.2% hits; AID 1456, 2008;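 active means thallium flux slope and its plate-corrected score both differing from the plate sample mean at a set confidence after two filtering rounds, in either direction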;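 further: slope of fluorescence scaled to starting intensity during 10 to 20 s after thallium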
WT yeast gro inh: growth inhibition of WT strain, primary screen, mitochondrial fusion inhibitor project, WT and mutant strains, chemical genetic | AID 1362, 2008 | mitochondrial fusion phenotypic screen | inhibition, % at 10 µM | 190,000 compounds, 2.1% hits; in the data active means inhibition above about 58%; tested in S. cerevisiae
Lmaj promast: Leishmania major promastigote growth inhibition, primary screen. Leishmania major promastigotes, resazurin fluorescence viability. inhibition, % at 10 µM. 200,000 compounds, 9% hits; in the data active means inhibition above about 50%;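 further: promastigotes grown with compound for 44 hours at 28 °C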
Insulin prom inh: inhibitors of insulin promoter-driven GFP, primary screen, imaging, TRM-6 cells (human fetal islet line), eGFP reporter, cell count | reporter expression induced with tamoxifen | 130,000 compounds, 0.9% hits | inhibition, % at 2 µM;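 active means inhibition above the mean plus 3 SD, with well images judged a real hit on visual review, cut at about 60% in these data, passing the limit was not always enough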
ROMK primary: ROMK potassium channel modulators, primary screen, cell-based, thallium flux, MLSMR library; Tet-inducible ROMK, thallium flux fluorescence; actives lie on both sides; B-score at 10 µM; 130,000 compounds, 2% hits;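 active means signal ratio slope over the read window, or its plate-corrected B-score, at least 3 SD from the plate mean, either direction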;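 further: B-score of the F/F0 ratio slope over 7 to 12 s after thallium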
Target sequence (P48048 whole entry, looked up): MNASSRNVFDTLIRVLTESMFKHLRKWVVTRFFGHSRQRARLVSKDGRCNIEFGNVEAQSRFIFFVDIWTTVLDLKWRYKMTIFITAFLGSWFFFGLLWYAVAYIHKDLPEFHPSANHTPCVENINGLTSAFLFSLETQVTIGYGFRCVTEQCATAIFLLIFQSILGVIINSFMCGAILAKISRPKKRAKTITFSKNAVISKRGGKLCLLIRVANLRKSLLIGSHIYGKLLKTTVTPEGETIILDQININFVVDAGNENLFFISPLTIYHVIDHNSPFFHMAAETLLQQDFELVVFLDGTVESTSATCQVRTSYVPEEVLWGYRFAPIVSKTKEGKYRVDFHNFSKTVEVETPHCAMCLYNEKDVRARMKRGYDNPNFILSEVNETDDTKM
Active calls of the source: *; x = not tested or not shown.

SMILES | Ins promoter up | KCC2 mod | WT yeast gro inh | Lmaj promast | Insulin prom inh | ROMK primary
CC(C)(C)NS(=O)(=O)c1ccc(NC(=O)C(Sc2ccccc2)c2ccccc2)cc1 (centres undefined) | 0.17 | -0.3 | 13 | 56* | 17 | x
CCOC(=O)C1=C(C)NC(=O)NC1c1ccc(N2CCC(c3ccccc3)=N2)cc1 (centres undefined) | x | -1.2 | 4 | 14 | x | -0.65
CC(C)Cn1c(-c2ccco2)csc1=Nc1cccnc1 | -0.24 | -0.84 | 11 | 58* | 26 | x
O=C(NCc1ccccn1)c1cc(-c2ccccc2Cl)nc2ccccc12 | 0.02 | -0.53 | -19 | 87* | 30 | -0.86
Cc1ccc(OCC(=O)Nc2ccccc2N2CCCC2)c(C)c1 | 0.44 | -0.44 | 66* | 2 | 0 | 0.55
CC(C)c1ccc(N(CC(=O)Nc2ccc(S(=O)(=O)N3CCOCC3)cc2)S(C)(=O)=O)cc1 | 0.17 | x | -2 | 90* | 26 | 0.56
Cc1cccc(NC(=O)c2cccc3c2C(=O)c2ccccc2-3)c1 | x | 0.95 | -12 | -1 | 10 | x
Cc1ccc(Nc2nc(N)c([N+](=O)[O-])c(N3CCCC(C)C3)n2)cc1C (centres undefined) | -0.85 | -1.1 | 96* | 31 | -15 | -0.94
FC(F)(F)c1cccc(NC(=S)NCc2ccccc2)c1 | -0.28 | 0.7 | 50 | 7 | x | -1.1
COc1ccc(-n2c(SCC(=O)NCc3ccco3)nc3c([nH]c4ccccc43)c2=O)cc1 | -0.15 | -0.17 | 6 | -2 | x | x
CSc1ccc(S(=O)(=O)Nc2ccc(S(=O)(=O)Nc3ccc(C)cc3)cc2)cc1 | x | x | -4 | -7 | -40 | -0.32
COc1ccc(-c2cc(-c3cccs3)c(C#N)c(SCC(=O)NCc3ccccc3OC)n2)cc1 | 0.94 | 0.68 | 1 | 91* | 5 | x
Cc1ccccc1N(CC(=O)NCC1CCCO1)C(=O)C1(C)CC(=O)N=C2C=CC=CN21 (centres undefined) | 0.77 | 0.18 | 1 | -5 | 4 | x
CC(C)(C)c1ccc(OCc2ccc(C(=O)N/N=C3\CC4CC=CC34)cc2)cc1 (centres undefined) | 0.14 | 0.74 | 72* | -2 | 19 | -0.048
COc1ccc(C2C(C(=O)c3ccccc3)=C(C)Nc3nc4ccccc4n32)c(OC)c1 (centres undefined) | 3.8* | -0.71 | 25 | 87* | -46 | -0.97
Cc1ccc2c(c1)N(CC(=O)N(Cc1ccc3c(c1)OCO3)CC1CCCO1)C(=O)C(C)O2 (centres undefined) | -0.91 | -1.9 | 3 | 18 | x | -0.97
COC(=O)c1cc(C(=O)N2CCN(c3ccccc3OC)CC2)cc([N+](=O)[O-])c1 | 1.3 | -0.046 | 15 | 17 | -207 | -1.3
CCCOC(=O)c1c(NC(=O)C2C3C=CC(C3)C2C(=O)O)sc2c1CCC(C)C2 (centres undefined) | -0.36 | -3.1* | -7 | -8 | x | 3.5*
COc1ccc(OCCCn2cc(/C=C3/C(=N)N4C=C(C)SC4=NC3=O)c3ccccc32)cc1 | 0.44 | 0.0071 | 6 | 87* | -17 | 0.13
CC(C)(C)c1ccc(S(=O)(=O)O/N=C2/CCCCC2c2ccc([N+](=O)[O-])cc2[N+](=O)[O-])cc1 (centres undefined) | x | -1.4 | 4 | 53* | 3 | 1.1
O=C1CN(C(=O)C2CC2)c2ccccc2N1 | 0.72 | 0.56 | -3 | -5 | 20 | x
Cc1ccc(C)c(C(=O)CSc2nnnn2-c2cccnc2)c1 | 0.13 | x | -5 | -5 | 0 | x
Cc1ccc(NC(=O)C(=O)c2cn(CC(=O)N3CCCCC3)c3ccccc23)cc1 | -0.11 | -0.96 | 11 | 3 | x | 1.8
CC1CCCN(c2nc(NCc3ccco3)nc(N)c2[N+](=O)[O-])C1 (centres undefined) | -0.05 | -0.55 | 1 | 7 | x | -1.4
COc1cc(/C=N/NC(=O)c2cccs2)ccc1O | -0.47 | -0.2 | x | x | x | x
SMILES | Ins promoter up | KCC2 mod | WT yeast gro inh | Lmaj promast | Insulin prom inh | ROMK primary
CCOc1ccc(NC(=S)NN(C)C(=S)Nc2ccc(OCC)cc2)cc1 | -0.3 | 0.03 | 65* | -9 | 33 | 0.42
OCC1(Cc2cccc(Cl)c2)CCCN(Cc2ccc3cc(F)ccc3n2)C1 (centres undefined) | 0.35 | -0.15 | 25 | 55* | x | -0.43
CCCn1c(C)cc(C(=O)CSc2nc3ccccc3c(=O)n2Cc2ccco2)c1C | -0.17 | -0.035 | -58 | 89* | -17 | 0.038
CN1CCN(c2ccc(-c3ccnn3C(=O)Nc3cccc(C(F)(F)F)c3)cc2)CC1 | 0.24 | 0.84 | 68* | 3 | 20 | 0.45
Cc1cc(C)c(CN2CCC(CO)(CCOc3ccccc3)CC2)cc1C | -1.2 | x | 15 | 60* | x | -0.77
O=C(CSc1nnnn1-c1ccc(Cl)c(C(=O)O)c1)NC(c1ccccc1)c1ccccc1 | -0.13 | -0.31 | x | x | x | x

High-throughput results from PubChem BioAssay.
